Measurements taken from PubChem BioAssay (NCATS).
Inconclusive results are not listed. Activity calls are given as the source filed them. Unless noted, calls follow the shape of the dose curve; as a rule, active = well fitted curve in the direction sought with a large enough effect; inconclusive = small, poorly fitted or top-dose-only effect, or another doubt; inactive = no such curve, though single readings can be large; an effect the other way counts as inactive or inconclusive.

Columns and labels:
[1] = biological target: Luciferin 4-monooxygenase (Photinus pyralis) (UniProt P08659); test: Biochemical firefly luciferase enzyme assay for NPC (AID 624030); also: nearly all actives have a fitted effect of over 70% in size; also: potency is read from the fitted curve at half-maximal effect
Summary of the method: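 Direct inhibition of firefly luciferase enzyme (10 nM final, 50 mM Tris Acetate) assessed by luminescence within 5 minutes. Percent activity scaled between DMSO and PTC124 positive control, with concentration-effect curves classified by fit quality and response.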

[2] = biological target: Glutaminase kidney isoform, mitochondrial (Homo sapiens) (UniProt O94925); test: qHTS for Inhibitors of Glutaminase (GLS): LOPAC Validation (AID 624146);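 also: glutamate product detected by oxidase and peroxidase coupled Amplex red fluorescence gain; nearly all actives have a fitted effect of over 60% in size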
Summary of the method: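 Enzyme dispensed in phosphate buffer (45 mM, pH 8.2, 0.02% Tween-20), compounds pinned in, then 1 mM L-glutamine solution and the glutamate oxidase–HRP–Amplex Red mix added; fluorescence read immediately and again after 30 min at room temperature.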

[3] = qHTS of Trypanosoma Brucei Inhibitors: LOPAC Validation (AID 624147)
Summary of the method: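 ADP (130 uM final) triggers the TbPYK reaction after compound addition; incubation is 45 min at room temperature. Kinase-Glo Plus is then added and luminescence imaged. Normalized data are fitted to concentration-effect curves.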

[4] = biological target: Glucagon-like peptide 1 receptor (Homo sapiens) (UniProt P43220); test: qHTS of GLP-1 Receptor Agonists: LOPAC Validation (AID 624148);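 also: luminescence from a luciferase reporter switched on by cAMP; higher luminescence signal means agonism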
Summary of the method: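 Agonism scored as increased luciferase luminescence driven by cAMP in HEK293 clones carrying GLP-1R. Cells settled 12 hours, received compound for 4-6 hr at 37 deg C, 5% CO2, and were read after 12 min detection reagent at RT.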

[5] = qHTS of Nrf2 Activators: LOPAC Validation (AID 624149)
Summary of the method: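 AREc32_Fluc cells, 1000/well, OPTI-MEM + 5% FBS, o/n 37 deg C 5% CO2; compound pin-transfer, 24 hr 37 deg C; Steady-Glo 30 min RT, luminescence read.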

[6] = HTS Assay for Allosteric Antagonists of the Human D2 Dopamine Receptor: Hit Validation in HTRF (AID 624455)
Summary of the method: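 HTRF read-out; cells stably expressing D1 receptor; hits scored for inhibition of D1-mediated response. Primary screen: calcium flux, force-coupled inducible Hek293 Trex D2 line, antagonism vs EC80 dopamine.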

[7] = S16 Schwann cell viability assay (CellTiter-Glo assay) (AID 624031);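 also: native untransfected S16 rat Schwann cells; cellular ATP luminescence as a viability measure; nearly all actives have a fitted effect of over 70% in size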
Summary of the method: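 Rat S16 Schwann cells without reporter constructs received compound or DMSO for 24 h at 37 °C under 5% CO2. Cellular ATP was then quantified by CellTiter-Glo luminescence, with vehicle wells defined as 0% activity and cell-free wells as reference.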

[8] = S16 Schwann cell PMP22 intronic element firefly luciferase assay (AID 624032); also: nearly all actives have a fitted effect of over 30% in size; also: potency is read from the fitted curve at half-maximal effect
Summary of the method: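 Luciferase reporter of PMP22 intronic-element expression in stably transfected S16 rat Schwann cells, read by ONE-Glo luminescence after 24 h compound exposure at 37 C. Activity scaled between DMSO (0%) and positive-control PTC124; concentration-effect curves quality-classified.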

[9] = S16 Schwann cell PMP22 intronic element beta-lactamase assay (AID 624044; calls by dose curve; also: nearly all actives have a fitted effect of over 15% in size)
Summary of the method: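 Beta-lactamase reporter under a PMP22 intronic regulatory element in stable S16 rat Schwann cells; 24 h compound exposure. 460 nm blue signal normalized between DMSO (0%) and potassium clavulanate, with 535 nm FRET tracking viability; curves classed by r2 and response.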

[10] = Cytotoxicity counterscreen for NFkB agonists and antagonists (AID 624476); also: potency is read from the fitted curve at half-maximal effect
[11] = qHTS Assay for Identification of Small Molecule Agonists for NFkB Signaling Pathway. (AID 624478);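 also: compounds tested together with TNF alpha at its EC50 of 10 pM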
Summary of the method: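 Read-out: 460/530 nm emission at 405 nm excitation after 2 h LiveBLAzer loading; ME-180 NFkB-bla reporter cells exposed 5 h at 37 C to compounds with 10 pM TNF alpha final.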

[12] = qHTS Assay for Identification of Small Molecule Antagonists for NFkB Signaling Pathway. (AID 624479; calls by dose curve;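 also: pathway stimulated with TNF alpha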; also: potency is read from the fitted curve at half-maximal effect)
[13] = Cell Proliferation Assay against the TMD8 Cell Line (AID 651645); conditions: TMD8 DLBCL cell line proliferation/viability; at 46.1 µM (top of the series) unless noted;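 also: cells exposed to compound for 48 h before reading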
Summary of the method: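 Cell viability of the ABC DLBCL line TMD8 is measured by CellTiter-Glo luminescence following a 48-hour incubation with compound. Percent activity uses DMSO as 100% and 9.2 uM bortezomib (final) as 0%.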

[14] = Cell Proliferation Assay against the HBL1 Cell Line (AID 651646); conditions: HBL1 DLBCL cells; at 46.1 µM (top of the series) unless noted;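 also: cells exposed to compound for 48 h before reading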
Summary of the method: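 CellTiter-Glo luminescence after 48 h compound exposure at 37C gives percent activity, with DMSO as 100% and 9.2 uM bortezomib final as 0%. Cells: 500 log-phase HBL1 per well, RPMI plus 5% FBS.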

[15] = Cell Proliferation Assay against the TMD8 Cell Line (Caspase readout at 8 hrs) (AID 651713)
Summary of the method: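 Apoptosis readout: caspase 3/7 luminescence (Caspase-Glo), 15 min RT. Cells: TMD8, 500/well, RPMI + 5% FBS, no phenol red. Exposure 8 h, 37C. % activity vs DMSO = 0, bortezomib 9.2 uM final = 100.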

[16] = biological target: Voltage-gated inwardly rectifying potassium channel KCNH2 (Homo sapiens) (UniProt Q12809); test: qHTS Assay for Small Molecule Inhibitors of the Human hERG Channel Activity (AID 588834);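 also: top concentration of the series differs between compounds; lower thallium flux fluorescence means stronger hERG block; nearly all actives have a fitted effect of over 50% in size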
Summary of the method: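 Homogeneous FluxOR thallium flux assay using hERG-expressing U2OS cells (BacMam). Compound treatment about 10 minutes preceded stimulation; reduced fluorescence taken as channel block.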

[17] = Cell Proliferation Assay against the TMD8 Cell Line (Caspase readout at 16 hrs) (AID 651712)
Summary of the method: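 Caspase-Glo luminescence measured apoptosis after a 16 h, 37 C compound exposure of TMD8 cells (500 cells/well, 5% FBS RPMI). DMSO set 0% and bortezomib at 9.2 uM final set 100% activity.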

Chain of Glutaminase kidney isoform, mitochondrial (Homo sapiens) (O94925 whole entry, looked up, canonical isoform): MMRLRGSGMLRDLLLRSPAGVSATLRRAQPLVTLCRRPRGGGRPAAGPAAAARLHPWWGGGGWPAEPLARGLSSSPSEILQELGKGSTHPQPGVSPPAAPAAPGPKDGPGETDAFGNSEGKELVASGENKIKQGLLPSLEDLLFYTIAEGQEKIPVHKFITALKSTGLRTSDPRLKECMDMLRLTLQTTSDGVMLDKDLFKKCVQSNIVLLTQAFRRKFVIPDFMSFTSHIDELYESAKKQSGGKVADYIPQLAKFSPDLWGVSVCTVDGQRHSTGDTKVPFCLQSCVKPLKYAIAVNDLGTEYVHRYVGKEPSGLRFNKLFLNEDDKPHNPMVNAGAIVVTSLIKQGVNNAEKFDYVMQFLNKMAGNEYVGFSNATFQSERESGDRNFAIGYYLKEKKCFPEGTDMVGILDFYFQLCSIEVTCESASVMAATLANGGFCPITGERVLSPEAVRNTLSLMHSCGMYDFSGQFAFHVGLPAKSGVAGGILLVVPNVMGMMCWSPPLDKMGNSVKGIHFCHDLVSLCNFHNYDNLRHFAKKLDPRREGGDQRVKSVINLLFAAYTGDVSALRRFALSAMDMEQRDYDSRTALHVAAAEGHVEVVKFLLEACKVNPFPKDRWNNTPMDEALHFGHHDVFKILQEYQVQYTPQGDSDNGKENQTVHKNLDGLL
Chain of Glucagon-like peptide 1 receptor (Homo sapiens) (P43220 whole entry, looked up): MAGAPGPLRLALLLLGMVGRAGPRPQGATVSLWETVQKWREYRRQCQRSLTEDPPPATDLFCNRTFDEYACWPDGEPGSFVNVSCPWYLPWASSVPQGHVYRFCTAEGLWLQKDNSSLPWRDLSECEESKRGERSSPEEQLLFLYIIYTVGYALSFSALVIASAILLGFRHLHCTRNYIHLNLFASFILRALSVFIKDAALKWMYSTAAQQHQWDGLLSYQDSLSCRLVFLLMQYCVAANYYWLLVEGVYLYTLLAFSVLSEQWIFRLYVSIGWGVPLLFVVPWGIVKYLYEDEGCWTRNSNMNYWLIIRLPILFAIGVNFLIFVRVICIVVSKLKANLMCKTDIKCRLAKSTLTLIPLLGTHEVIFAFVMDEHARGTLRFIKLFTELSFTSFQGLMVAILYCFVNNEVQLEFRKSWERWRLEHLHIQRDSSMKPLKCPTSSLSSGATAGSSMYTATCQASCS
Chain of Voltage-gated inwardly rectifying potassium channel KCNH2 (Homo sapiens) (Q12809 whole entry, looked up): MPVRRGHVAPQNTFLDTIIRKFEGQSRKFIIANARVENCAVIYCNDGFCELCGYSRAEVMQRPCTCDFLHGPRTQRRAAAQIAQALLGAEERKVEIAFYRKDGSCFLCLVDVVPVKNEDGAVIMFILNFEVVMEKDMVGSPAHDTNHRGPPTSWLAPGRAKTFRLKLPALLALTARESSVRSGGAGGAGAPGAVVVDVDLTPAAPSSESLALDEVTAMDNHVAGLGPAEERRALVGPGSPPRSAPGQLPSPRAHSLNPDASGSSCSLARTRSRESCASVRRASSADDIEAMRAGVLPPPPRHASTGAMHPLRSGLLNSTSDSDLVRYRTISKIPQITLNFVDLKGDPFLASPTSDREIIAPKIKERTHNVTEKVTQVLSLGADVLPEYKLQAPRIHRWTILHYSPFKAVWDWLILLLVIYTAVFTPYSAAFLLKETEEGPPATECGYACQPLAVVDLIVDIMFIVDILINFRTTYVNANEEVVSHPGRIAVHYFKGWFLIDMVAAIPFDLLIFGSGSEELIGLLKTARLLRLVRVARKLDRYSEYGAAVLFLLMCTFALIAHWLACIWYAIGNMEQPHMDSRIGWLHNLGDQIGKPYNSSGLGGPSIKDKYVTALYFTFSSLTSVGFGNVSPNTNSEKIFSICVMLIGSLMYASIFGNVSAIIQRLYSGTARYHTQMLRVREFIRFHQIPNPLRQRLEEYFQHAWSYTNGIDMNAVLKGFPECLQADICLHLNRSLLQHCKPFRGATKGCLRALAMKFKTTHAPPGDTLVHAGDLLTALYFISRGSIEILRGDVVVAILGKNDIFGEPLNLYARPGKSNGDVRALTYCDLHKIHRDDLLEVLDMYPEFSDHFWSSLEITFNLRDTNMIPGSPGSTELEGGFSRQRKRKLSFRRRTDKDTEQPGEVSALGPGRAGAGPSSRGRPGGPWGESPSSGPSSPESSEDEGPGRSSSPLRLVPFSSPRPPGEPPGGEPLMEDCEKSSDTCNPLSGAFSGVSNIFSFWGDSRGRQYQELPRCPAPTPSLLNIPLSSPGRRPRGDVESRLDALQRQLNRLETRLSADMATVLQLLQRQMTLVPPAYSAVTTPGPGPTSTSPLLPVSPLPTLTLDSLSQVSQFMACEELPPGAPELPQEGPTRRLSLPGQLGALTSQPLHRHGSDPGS
Chain of Luciferin 4-monooxygenase (Photinus pyralis) (P08659 whole entry, looked up): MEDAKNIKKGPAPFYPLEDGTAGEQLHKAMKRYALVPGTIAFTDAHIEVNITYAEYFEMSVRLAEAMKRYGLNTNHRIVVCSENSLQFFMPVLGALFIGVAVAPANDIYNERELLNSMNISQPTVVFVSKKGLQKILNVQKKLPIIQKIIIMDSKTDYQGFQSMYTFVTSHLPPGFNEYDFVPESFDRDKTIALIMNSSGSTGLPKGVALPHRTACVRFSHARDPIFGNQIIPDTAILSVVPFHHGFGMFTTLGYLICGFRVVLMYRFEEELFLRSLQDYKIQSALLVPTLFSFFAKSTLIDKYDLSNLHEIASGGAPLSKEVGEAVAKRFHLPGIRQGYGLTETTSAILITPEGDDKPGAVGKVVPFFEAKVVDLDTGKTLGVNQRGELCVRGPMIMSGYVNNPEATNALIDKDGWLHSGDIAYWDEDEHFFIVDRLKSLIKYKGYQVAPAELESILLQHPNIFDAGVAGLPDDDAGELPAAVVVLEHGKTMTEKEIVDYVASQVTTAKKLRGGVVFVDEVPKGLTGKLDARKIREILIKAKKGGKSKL

OC(CCN1CCCCC1)(c1ccccc1)C1CC2C=CC1C2 (stereo unspecified)
inactive: Potency [1] | outcome [2] | outcome [3] | outcome [4] | outcome [5] | Potency [6]

NCCCC(N)(C(=O)O)C(F)F (stereo unspecified)
inactive: Potency [1] | Potency [7] | Potency [8] | outcome [9] | outcome [2] | outcome [3] | outcome [4] | outcome [5] | Potency [6]

CCOC(=O)N1CCC(=C2c3ccc(Cl)cc3CCc3cccnc32)CC1
inactive: Potency [1] | Potency [7] | outcome [9] | outcome [3] | outcome [4] | outcome [5] | Potency [6]

Clc1ccc(Nc2nnc(Cc3ccncc3)c3ccccc23)cc1
66.3%: viability, percent of control [14]
90.1%: viability (% of control) [13]
active: Potency [8] 20.3 µM
inactive: Potency [1] | outcome [9] | Potency [10] | outcome [11] | Potency [12]

COCC(=O)NCC=Cc1ccc2ncnc(Nc3ccc(Oc4ccc(C)nc4)c(C)c3)c2c1
41.4%: viability, percent of control [14]
active: Potency [10] 26.4 µM | Potency [12] 10.6 µM
28.1%: viability (% of control) [13]
inactive: outcome [11]

CC(C)C[C@H](NC(=O)[C@@H](O)[C@H](N)Cc1ccccc1)C(=O)O
106%: viability, percent of control [14]
inactive: Potency [1] | Potency [7] | Potency [8] | outcome [9] | outcome [2] | outcome [3] | outcome [4] | outcome [5] | Potency [6] | Potency [10] | outcome [11] | Potency [12] | Potency [15]

Cc1cc2c(C(C)C)c(O)c(O)c(C=O)c2c(O)c1-c1c(C)cc2c(C(C)C)c(O)c(O)c(C=O)c2c1O
6.38%: viability, percent of control [14]
inactive: Potency [16] | Potency [8] | outcome [9] | outcome [2] | outcome [3] | outcome [4] | outcome [5] | Potency [6] | outcome [11]

Cc1cc(-c2ccc(CC(=O)Nc3ccc(-c4cccnc4)cc3)cc2)ccn1
62.3%: viability (% of control) [13]
inactive: Potency [10] | outcome [11] | Potency [12]
101%: viability, percent of control [14]

Nc1nc2[nH]cc(CCc3ccc(C(=O)N[C@@H](CCC(=O)O)C(=O)O)cc3)c2c(=O)[nH]1
40%: viability (% of control) [13]
74.6%: viability, percent of control [14]
inactive: Potency [16] | Potency [10] | outcome [11] | Potency [12]

O=C(Nc1nc2ccccc2n1CCN1CCOCC1)c1cccc([N+](=O)[O-])c1
active: Potency [12] 2.66 µM
inactive: outcome [2] | outcome [3] | outcome [4] | outcome [5] | Potency [6] | Potency [10] | outcome [11] | Potency [17]
89.4%: viability, percent of control [14]

Nc1nc2ccc(OC(F)(F)F)cc2s1
50.6%: viability, percent of control [14]
inactive: Potency [7] | Potency [8] | outcome [2] | outcome [3] | outcome [4] | outcome [5] | Potency [6] | Potency [10] | outcome [11] | Potency [12] | Potency [15]

CCOC(=O)C1=C[C@@]2(CC)CCCN3CCc4c(n1c1ccccc41)[C@H]32
96.9% [at 29.8 µM]: viability, percent of control [14]
inactive: Potency [1] | Potency [10] | outcome [11] | Potency [12] | Potency [17]

Nc1nc2c(ncn2COCCO)c(=O)[nH]1
inactive: Potency [1] | Potency [7] | Potency [8] | outcome [2] | outcome [3] | outcome [4] | outcome [5] | Potency [6]

CCCc1nc2c(C)cc(-c3nc4ccccc4n3C)cc2n1Cc1ccc(-c2ccccc2C(=O)O)cc1
inactive: Potency [16] | Potency [10] | outcome [11] | Potency [12] | Potency [17] | Potency [15]
70.6%: viability, percent of control [14]

CCN(CC)CCCC(C)Nc1ccnc2cc(Cl)ccc12 (stereo unspecified)
inactive: outcome [2] | outcome [3] | outcome [4] | outcome [5] | Potency [6]

Cn1cnc2c(F)c(Nc3ccc(Br)cc3Cl)c(C(=O)NOCCO)cc21
76.1%: viability, percent of control [14]
inactive: Potency [1] | Potency [10] | outcome [11] | Potency [12] | Potency [15]

Cc1cc(-c2nnc3n2CCCCC3)c(C)n1-c1ccc(F)cc1
6.21%: viability (% of control) [13]
inactive: Potency [10] | outcome [11] | Potency [12]
4.79%: viability, percent of control [14]

CC(C)(Sc1ccc(CCN(CCCCC2CCCCC2)C(=O)NC2CCCCC2)cc1)C(=O)O
active: Potency [10] 23.5 µM | Potency [12] 21.1 µM
inactive: Potency [16] | outcome [2] | outcome [3] | outcome [4] | outcome [5] | Potency [6] | outcome [11] | Potency [17] | Potency [15]
92.1%: viability (% of control) [13]
13.8%: viability, percent of control [14]

CCCc1nn(C)c2c(=O)[nH]c(-c3cc(S(=O)(=O)N4CCN(C)CC4)ccc3OCC)nc12
inactive: Potency [1] | Potency [7] | outcome [9] | Potency [10] | outcome [11] | Potency [12] | Potency [17] | Potency [15]
106%: viability, percent of control [14]
102%: viability (% of control) [13]

c1ccc([C@H]2CN3CCSC3=N2)cc1
inactive: Potency [16] | outcome [2] | outcome [3] | outcome [4] | outcome [5]

COc1ccc(-c2ccc3c(N4CCOC[C@H]4C)nc(N4CCOC[C@H]4C)nc3n2)cc1CO
25%: viability (% of control) [13]
inactive: Potency [10] | outcome [11] | Potency [12]
57.8%: viability, percent of control [14]

CNC(=O)c1ccccc1Sc1ccc2c(/C=C/c3ccccn3)n[nH]c2c1
inactive: Potency [10] | outcome [11] | Potency [12]
active: Potency [1] 0.51 µM
23.8%: viability (% of control) [13]
56.4%: viability, percent of control [14]

NNCCc1ccccc1
inactive: Potency [16] | Potency [7] | Potency [8] | outcome [3] | outcome [4] | outcome [5] | Potency [6]

Nc1ncnc2nc(-c3ccc(N4CCOCC4)nc3)cc(-c3cccc(Br)c3)c12
66.5%: viability, percent of control [14]
inactive: outcome [2] | outcome [3] | Potency [6] | Potency [10] | outcome [11]

O=C(NOC[C@H](O)CO)c1ccc(F)c(F)c1Nc1ccc(I)cc1F
79.1%: viability (% of control) [13]
inactive: Potency [1] | outcome [11] | Potency [12] | Potency [15]

CNCc1ccc(-c2[nH]c3cc(F)cc4c3c2CCNC4=O)cc1
73.9%: viability, percent of control [14]
79.6%: viability (% of control) [13]
active: Potency [12] 21.1 µM
inactive: Potency [10] | outcome [11]
